Assay results taken from the supplement of paper PMC6331611.
± gives the standard deviation of the averaged measurements. The full ranking holds about 1,600 compounds; the median of “normalized growth (OD600, IQM-normalized) in LPM” is about 1, and the lowest 2% start at about 0.014. Only a selection was taken, and the lowest values are over-represented in it overall.

tested on: Salmonella enterica serovar Typhimurium SL1344; assay: normalized growth (OD600, IQM-normalized) in LPM (fraction of plate interquartile mean); higher = more bacterial growth (less inhibition); conditions: LPM pH 5.8; 10 µM; 16 h

SMILES | normalized growth
CCn1cc(C(=O)O)c(=O)c2cc(F)c(N3CCNC(C)C3)c(F)c21 (configuration not stated) | 0.0416 ± 0.00075
Nc1[nH]cnc2ncnc1-2 | 0.993 ± 0.02
O=C(O)CCNC(=O)c1ccc(/N=N/c2ccc(O)c(C(=O)O)c2)cc1 | 1 ± 0.051
CC(C)(C)CC(C)(C)c1ccc(O)c(Cc2ccc(Cl)cc2Cl)c1 | 0.861 ± 0.066
COc1c(N2CCNC(C)C2)c(F)cc2c(=O)c(C(=O)O)cn(C3CC3)c12 (configuration not stated) | 0.0158 ± 0.0074
CN(C/C=C/c1ccccc1)Cc1cccc2ccccc12 | 0.885 ± 0.019
C[C@@H]1NC(=O)[C@@H](N)CNC(=O)[C@H](C2CCNC(=N)N2)NC(=O)/C(=C/NC(N)=O)NC(=O)[C@H](CNC(=O)CC(N)CCCN)NC1=O.N=C1NCC[C@H]([C@@H]2NC(=O)/C(=C/NC(N)=O)NC(=O)[C@H](CNC(=O)C[C@@H](N)CCCN)NC(=O)[C@H](CO)NC(=O)[C@@H](N)CNC2=O)N1 | 0.985 ± 0.046
CCC1=C(C)CN(C(=O)NCCc2ccc(S(=O)(=O)NC(=O)N[C@H]3CC[C@H](C)CC3)cc2)C1=O | 0.926 ± 0.053
COc1cc([C@@H]2c3cc4c(cc3[C@@H](O[C@@H]3O[C@@H]5CO[C@@H](c6cccs6)O[C@H]5[C@H](O)[C@H]3O)[C@H]3COC(=O)[C@H]23)OCO4)cc(OC)c1O | 0.882 ± 0.027
CC(=O)c1ccc2c(c1)N(CCCN1CCN(CCO)CC1)c1ccccc1S2 | 0.869 ± 0.053
COC(=O)Nc1nc2cc(Sc3ccccc3)ccc2[nH]1 | 0.987 ± 0.024
C#C[C@]1(O)CC[C@H]2[C@@H]3CCc4cc(OC5CCCC5)ccc4[C@H]3CC[C@@]21C | 0.954 ± 0.1
OC[C@H]1O[C@H](O[C@H]2[C@H](O)[C@@H](O)C(O)O[C@@H]2CO)[C@H](O)[C@@H](O)[C@@H]1O (some centres not stated) | 1.06 ± 0.12
O=C(COc1ccc(Cl)cc1)N1CCN(Cc2ccc3c(c2)OCO3)CC1 | 0.928 ± 0.019
CC1/C=C/C=C/C=C/C=C/C=C/C=C/C=C/C(OC2O[C@H](C)[C@@H](O)[C@H](N)[C@@H]2O)CC(O)C(C(=O)O)C(O)CC(=O)CC(O)CC(O)CC(O)CC(=O)CCCC(=O)CC(=O)OC1C(C)CC(C)C(O)CC(=O)c1ccc(N)cc1 (some centres not stated) | 1.03 ± 0.045
CC(C)(Oc1ccc(C(=O)c2ccc(Cl)cc2)cc1)C(=O)O | 0.976 ± 0.024
CC(C)OC(=O)CCC/C=C\C[C@@H]1[C@@H](/C=C/[C@@H](O)COc2cccc(C(F)(F)F)c2)[C@H](O)C[C@@H]1O | 1.032 ± 0.0058
CC[C@H](C)[C@H](N)C1=N[C@H](C(=O)N[C@@H](CC(C)C)C(=O)N[C@H](CCC(=O)O)C(=O)N[C@H](C(=O)N[C@H]2CCCCNC(=O)[C@H](CC(N)=O)NC(=O)[C@@H](CC(=O)O)NC(=O)[C@H](Cc3cnc[nH]3)NC(=O)[C@@H](Cc3ccccc3)NC(=O)[C@H]([C@@H](C)CC)NC(=O)[C@@H](CCCN)NC2=O)[C@@H](C)CC)CS1 | 1.06 ± 0.043
Cc1ccc(Nc2c(F)cccc2Cl)c(CC(=O)O)c1 | 1.11 ± 0.053
CC1(C)O[C@@H]2C[C@H]3[C@@H]4C[C@H](F)C5=CC(=O)C=C[C@]5(C)[C@H]4[C@@H](O)C[C@]3(C)[C@]2(C(=O)CO)O1 | 0.921 ± 0.042
C/C=C(/C(=C/C)c1ccc(O)cc1)c1ccc(O)cc1 | 1.04 ± 0.035
Nc1nc(Cl)nc2c1ncn2[C@@H]1O[C@H](CO)[C@@H](O)[C@@H]1F | 1.11 ± 0.025
COc1ccc2cc(C(C)C(=O)O)ccc2c1 (configuration not stated) | 1.07 ± 0.032
CSCC[C@H](NC(=O)[C@H](Cc1c[nH]c2ccccc12)NC(=O)CCNC(=O)OC(C)(C)C)C(=O)N[C@@H](CC(=O)O)C(=O)N[C@@H](Cc1ccccc1)C(N)=O | 1.09 ± 0.026
CC(C)c1nc(N(C)S(C)(=O)=O)nc(-c2ccc(F)cc2)c1/C=C/[C@@H](O)C[C@@H](O)CC(=O)O | 1.03 ± 0.097
N#Cc1ccc2c(c1)N(CCCN1CCC(O)CC1)c1ccccc1S2 | 1.09 ± 0.035

SMILES | normalized growth
C#CC1(O)CC[C@H]2[C@@H]3CCC4=CC(=O)CC[C@@H]4[C@H]3CC[C@@]21CC (some centres not stated) | 0.941 ± 0.024
CC[C@H](c1ccc(O)cc1)[C@@H](CC)c1ccc(O)cc1 | 1.13 ± 0.018
CC(=O)Nc1ncc([N+](=O)[O-])s1 | 0.899 ± 0.018
O=C1c2cccc(O)c2C(=O)c2c(O)cccc21 | 0.827 ± 0.05
CCOC(=O)c1ccc(O)cc1 | 1.02 ± 0.045
CC(=O)OC1CC2CCC1(C)C2(C)C (configuration not stated) | 1.21 ± 0.048
O=c1cc[nH]c(=O)[nH]1 | 1.06 ± 0.04
C#C[C@]1(O)CC[C@H]2[C@@H]3[C@H](C)CC4=C(CCC(=O)C4)[C@H]3CC[C@@]21C | 0.987 ± 0.048
C[C@]12CC[C@@H]3c4ccc(OC(=O)c5ccccc5)cc4CC[C@H]3[C@@H]1CC[C@@H]2O | 0.779 ± 0.061
CO[C@@]1(NC(=O)C2SC(=C(C(N)=O)C(=O)O)S2)C(=O)N2C(C(=O)O)=C(CSc3nnnn3C)CS[C@@H]21 (some centres not stated) | 0.00904 ± 0.00015
COc1c(C)c2c(c(O)c1C/C=C(\C)CCC(=O)OCCN1CCOCC1)C(=O)OC2 | 1.01 ± 0.035
O=C(O)CCC(=O)OC[C@@H](NC(=O)C(Cl)Cl)[C@H](O)c1ccc([N+](=O)[O-])cc1 | 0.014 ± 0.00072
O=C(O)CN(CCN(CC(=O)O)CC(=O)O)CC(=O)O.[Na+].[Na+].[Na+] | 0.0403 ± 0.013
COCC1=C(C(=O)OC(C)OC(=O)OC(C)C)N2C(=O)[C@@H](NC(=O)/C(=N\OC)c3csc(N)n3)[C@H]2SC1 (some centres not stated) | 1.034 ± 0.0056
Nc1cc(C(Cl)=C(Cl)Cl)c(S(N)(=O)=O)cc1S(N)(=O)=O | 1.01 ± 0.036
CC(=O)Oc1cc2c(s1)CCN(C(C(=O)C1CC1)c1ccccc1F)C2 (configuration not stated) | 1.08 ± 0.1
N=C(N)c1ccc(N=NNc2ccc(C(=N)N)cc2)cc1 | 0.766 ± 0.035
CC(=O)Oc1cccc(C)c1 [meta-CRESYL ACETATE] | 0.995 ± 0.048
O=C1c2ccccc2C(=O)C1c1ccc(Br)cc1 | 0.935 ± 0.066
Oc1ccc(OCc2ccccc2)cc1 | 0.91 ± 0.11
Cc1cnc(C(=O)O)c[n+]1[O-] | 0.993 ± 0.078
Oc1ccc(Cl)c2cccnc12 | 0.847 ± 0.037
C=CC[C@@H]1/C=C(\C)C[C@H](C)C[C@H](OC)[C@H]2O[C@@](O)(C(=O)C(=O)N3CCCC[C@H]3C(=O)O[C@H](/C(C)=C/[C@@H]3CC[C@@H](O)[C@H](OC)C3)[C@H](C)[C@@H](O)CC1=O)[C@H](C)C[C@@H]2OC | 0.857 ± 0.044
CC(=O)Nc1ccc(S(=O)(=O)c2ccc(NC(C)=O)cc2)cc1 | 0.889 ± 0.067
CCCCCCCCCCCCCCCC[N+](C)(C)C | 0.982 ± 0.038
CCOC(=O)O[C@]1(C(=O)COC(=O)CC)CC[C@H]2[C@@H]3CCC4=CC(=O)C=C[C@]4(C)[C@H]3[C@@H](O)C[C@@]21C | 1 ± 0.03
